MbtI inh = MbtI salicylate synthase inhibitors, primary screen, biochemical, fluorescence intensity; hit rate 0.89% among 100,000; inhibition, % (no concentration beside the values); purified MbtI enzyme, fluorescence intensity read-out; P9WFX0; in the data active means inhibition mostly above about 56%, no sharp cut-off; inactive means mostly below about 77%
PV pol inh = poliovirus RdRp elongation inhibitors, primary screen, biochemical, fluorescence polarization, total intensity; poliovirus polymerase elongation; stronger effect = lower value; AID 588519, 2011; hit rate 0.66% among 150,000; Genome polyprotein (Poliovirus type 1 (strain Mahoney)), P03300; % elongation, % (compound at 16.7 µg/mL); in the data active means % elongation below about 90%
Target sequence (P03300 1749-2209 limits assumed): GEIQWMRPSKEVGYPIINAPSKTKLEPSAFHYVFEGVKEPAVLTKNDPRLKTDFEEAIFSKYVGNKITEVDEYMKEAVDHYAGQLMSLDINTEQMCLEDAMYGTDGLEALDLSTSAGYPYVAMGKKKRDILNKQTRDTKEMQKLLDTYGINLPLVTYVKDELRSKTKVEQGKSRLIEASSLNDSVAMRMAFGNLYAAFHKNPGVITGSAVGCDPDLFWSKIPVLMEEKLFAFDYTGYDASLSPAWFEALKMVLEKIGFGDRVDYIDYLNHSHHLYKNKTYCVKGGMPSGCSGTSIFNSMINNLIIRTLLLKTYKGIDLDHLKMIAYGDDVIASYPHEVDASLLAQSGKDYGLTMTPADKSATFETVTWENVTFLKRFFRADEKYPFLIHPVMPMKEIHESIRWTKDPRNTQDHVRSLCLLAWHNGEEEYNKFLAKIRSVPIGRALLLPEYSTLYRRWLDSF
MenB inh = M. tuberculosis MenB inhibitors, primary screen, biochemical, absorbance. 1,4-dihydroxy-2-naphthoyl-CoA synthase (Mycobacterium tuberculosis (strain ATCC 25618 / …. MenB enzyme assay, absorbance read-out. inhibition, % (concentration not given with the values). hit rate 0.43% among 100,000; in the data active means inhibition above about 21%, passing the limit was not always enough
The depositor's hits bear a star; . = no result given; ! = not active in a repeat. Only some compounds are listed: those with a hit (about 1.4% of all), similar ones and a draw of the others.

SMILES	MbtI inh	PV pol inh	MenB inh
Cn1cc(C(=O)CSc2nnc(-c3ccoc3)c(-c3ccoc3)n2)c2ccccc21	44	101	-38
Cc1cccc2cc(C#N)c(SCCN3CCCCC3)nc12	28	100	22
COC(=O)c1c(NC(=S)NCc2ccco2)sc2c1CCC(C)C2 (stereo not drawn)	-3	101	-18
O=C(/C=C/c1ccco1)N1CCN(Cc2nc3sc4c(c3c(=O)[nH]2)CCCC4)CC1	6	104	-33
O=C1CCCC(O)=C1N=Nc1ccc(C(=O)O)cc1	6	76*	-180
N/C(=N/O)c1ccccc1	-1	102	.
CC1=C(c2ccc(C(C)C)cc2)S(=O)(=O)N=C1N1CCC(C(=O)NCc2ccccc2)CC1	.	34*	.
Cc1ccc(N2C(=O)NC(c3ccccc3)(C(F)(F)F)C2=O)nc1 (stereo not drawn)	-22	103	-20
COCCn1c(C)cc(/C=C2/C(=O)N(c3ccccc3)c3ccccc32)c1C	13	102	-88
O=C(COC(=O)c1cc2ccccc2oc1=O)Nc1ncccn1	-96	88*	-21
Cc1ccc2nc3sc(C(=O)O)c(N)c3cc2c1	46	103	-41
CC1CN(C(=S)c2ccccc2)CC(C)O1 (stereo not drawn)	68*	96	-11
CSC1=NC(C)(C)Cc2c(C)cccc21	.	90*	0
c1ccc(-c2nnn3c2nc(N2CCCC2)c2ccccc23)cc1	4	102	2
CC(C)(C)C1CCc2onc(C(=O)Nc3sc4c(c3C#N)CCCC4)c2C1 (stereo not drawn)	.	82*	.
CC(=O)/C=C(\C)Nc1ccccc1S	1	101	28*
Cc1ccc(N2C(=O)CC(NCc3ccc(S(N)(=O)=O)cc3)C2=O)cc1Cl (stereo not drawn)	6	99	-21
CCS(=O)(=O)c1ccc2oc(Nc3cc(C)cc(C)c3)nc2c1	14	103	-13
C=CCN1C(=O)C2C(C(=O)NCc3ccccc3)C3C=CC2(O3)C1C(=O)NC(C)(C)C (stereo not drawn)	-3	105	-49
CC(C(=O)O)c1ccc(N2Cc3ccccc3C2=O)cc1 (stereo not drawn)	-4	102*!	-14
CC/C(=N\NC(N)=O)c1cc(F)ccc1O	2	101	-3
Cc1ccc(NC(=O)CC2SC(=NC3(c4c(O)[nH]c(=O)[nH]c4=O)CCCC3)NC2=O)cc1 (stereo not drawn)	19	102	-7
CN=Cc1cc(-c2ccccc2)n(C)c1S	98*	101	-144
CNS(=O)(=O)Cc1ccccc1Cl	-13	101	-30
Cn1cccc1C(=O)NC(=O)CSc1nc2ncc(Cl)cc2[nH]1	-4	103	-28
SMILES	MbtI inh	PV pol inh	MenB inh
Cc1ccc(NS(C)(=O)=O)cc1F	-2	100	8
O=C(Nc1cccc(F)c1)[C@H](Cc1ccccc1)N1Cc2ccccc2C1=O	-9	100	-20
COC(=O)/C=C/S(=O)(=O)c1ccc(NC(C)=O)cc1	67*	104	-12
c1nc(Sc2nnnn2C2CC2)c2ccsc2n1	18	108	-7
CC(C)CNC(=O)c1cc(S(=O)(=O)N2CCCC2)c(Cl)cc1N1CCCC1	-6	.	.
COC(=O)N/N=C1/C(=O)c2cccc3cccc1c23	-1	99	-9
COC(CNc1ncnc2sc(-c3ccccc3)cc12)OC	80*	102	-29
O=C(NCc1ccco1)C(=S)N1CCOCC1	76*	99	-6
CCN1CCN(C(=O)CCCn2c(=O)[nH]c3cc(Cl)ccc3c2=O)CC1	-5	101	1
CC(C)c1cc(C(=O)O)n(C)n1	-7	101	0
COc1ccc(NC(=O)CN(c2ccc(C)cc2)S(=O)(=O)c2cccs2)cc1OC	.	103	.
CC1CCN(S(=O)(=O)c2ccc3[nH]c(=O)cc(C(=O)NCCCN4CCOCC4)c3c2)CC1	22	99	-10
COc1ccc(-c2cc(-c3ccccc3)c(C#N)c(SCC(O)CS(=O)(=O)Cc3ccc(Cl)cc3)n2)cc1 (stereo not drawn)	.	105	.
O=S(=O)(Nc1ccc(Cl)cc1)c1ccc2oc(=S)[nH]c2c1	90*	91	-48
O=C1c2ccccc2C(=O)C1c1cc(=O)[nH]c2ccccc12	6	87*	-168
CCN(C(=O)c1ccc(S(=O)(=O)N(C)C)cc1)c1nc2c(C)cccc2s1	23	97	-3
O=c1c2c3c(sc2nc2n1CCCCC2)/C(=N/O)CCC3	12	102	0
CC(C)C(NS(=O)(=O)c1ccc2c(c1)CCCC(=O)N2)C(=O)N1CCN(c2ccccc2)CC1 (stereo not drawn)	-16	101	-16
O=C(CSc1ccc(-c2cccs2)nn1)c1cccs1	18	98	-17
CCn1c(=O)c2cc(C(=O)N(CCN(C)C)Cc3ccccc3)sc2c2ccccc21	.	87*	.
c1ccc(-c2nnc3sc(-c4ccc5c(c4)OCO5)nn23)cc1	77	100	-29
O=C(CSC1=NCCN1)C1COc2ccccc2O1 (stereo not drawn)	22	101	84*
CCN1C(=O)/C(=C2\SC(=S)N(C(C)C)C2=O)c2ccccc21	-10	99	-33
CCOc1ccc(CCNC(=O)c2cnc3c(-c4ccc(F)cc4)c(C)nn3c2C)cc1	.	105	.
S=C(Cc1cccnc1)N1CCOCC1	-2	98	6
SMILES	MbtI inh	PV pol inh	MenB inh
CC(Oc1ccccc1)C(=O)Nc1scc2c1c(=O)oc1ccccc12 (stereo not drawn)	58	95	-20
COc1ccc(C2C(C#N)=C(N)SC3C(=O)N(c4ccc(Br)cc4)C(=O)C32)cc1 (stereo not drawn)	.	77*	-8
S=c1[nH]nc(Nc2cccc(Br)c2)s1	98*	102	-32
N#Cc1c(SCC(=O)c2ccc3c(c2)OCO3)sc2c(=O)[nH]c(=O)[nH]c12	3	106	5
COc1ccc(CNc2nccs2)cc1OC	4	101	29*
CCn1c(=S)[nH]c2ccccc21	36	100	-26
O=C(O)CN(CC(=O)O)C(=O)/C=C/c1ccccc1	1	99	-32
CC(=O)NCc1ccc(C(=O)CSc2nnc(-c3cccc(C)c3)n2-c2ccc(C)cc2)o1	19	102	-3
Cc1ccc(Cn2cnc3cc(C)c(C)cc32)cc1	4	103	-41
Cn1nc(C(=O)N2CCN(c3ccc(Cl)cc3)CC2)c2c1-c1ccccc1SC2	.	110	.
O=C(N1CCN(c2ccccc2F)CC1)N1c2ccccc2Sc2ccccc21	-7	102	-3
O=C1NC(=O)/C(=C\c2ccccc2C(F)(F)F)S1	100*	103	-20
O=C(CN1CCC(C(=O)Nc2ccccc2)CC1)Nc1cc(C(F)(F)F)ccc1-n1cncn1	4	102	-34
Cn1c2ccccc2c2cc(C(=O)N/N=C/c3ccc(-c4ccc(S(N)(=O)=O)cc4)o3)sc21	-15	115	-7
Cc1cccc(NC(=O)Cn2c(=O)sc3ccccc32)c1	-10	104	-41
O=C(NCCNc1cccc2ccccc12)c1ccco1	-57	102	11
Cc1cc2nnc(-c3cccc4c3OCO4)n2c2ccccc12	.	120	-48
O=C(c1cnoc1)c1ccccc1O	20	83*	5
O=C(CSc1ncc(C(F)(F)F)cc1Cl)N1CCNC1=O	58*	104	3
O=c1[nH][nH]c(=S)n1-c1ccccc1C(F)(F)F	23	107	-17
O=C(COc1ccc(F)cc1)NCCN1CCOCC1	.	101	-18

High-throughput results from PubChem BioAssay.
